± gives the standard deviation.
Experiments:
Details in all cases: modulator concentration 10 µM
[1] = system: RAW-Dual (murine macrophage reporter line); test: NF-kB reporter (SEAP) activity fold change vs agonist alone; higher = enhanced NF-kB activity
Outline: (§1)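 In 384-well plates holding 50 000 RAW-Dual murine macrophage reporter cells per well, compound at 10 μM final was pre-incubated for 1 hour at 37 °C, after which a PRR agonist was added overnight. Supernatant SEAP read with QUANTI-Blue at 620 nm absorbance reported NF-κB, and Lucia luciferase read with QUANTI-Luc luminescence reported IRF. Fold change values come from dividing each reporter signal by the mean of agonist-only control wells on the same plate, averaged over replicate plates with propagated errors.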

[2] = system: RAW-Dual (murine macrophage reporter line); test: IRF reporter (Lucia luciferase) activity fold change vs agonist alone; higher = enhanced IRF activity
Outline: as §1

[3] = system: RAW-Dual (murine macrophage reporter line); test: viability score (confluency relative to resting cells, overnight) (fraction); higher = more viable, active = viable (0.7 or more)
Outline: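 RAW-Dual macrophages in 384-well plates were treated overnight with compound at 10 μM final. IncuCyte imaging recorded confluency, and IncuCyte software built two confluency masks across every imaged well. The viability score expresses confluency relative to resting cells and was judged against a cutoff, which a compound met only if both masks exceeded 70% of resting cells.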

[4] = agonist: CpG ODN 1826 0.5 ug/mL

Row | SMILES | NF-kB reporter [1, 4] | NF-kB reporter ([1]; agonist: LPS 0.1 ug/mL) | NF-kB reporter ([1]; agonist: MPLA […]) | IRF reporter ([2]; agonist: 3'3'-cGAMP 10 ug/mL) | IRF reporter ([2]; agonist: LPS 0.1 ug/mL) | IRF reporter ([2]; agonist: MPLA […]) | viability score [3]
1 | FC(F)(F)c1ccc(/C=C/c2nc(COc3ccc(CCCCn4ccnn4)cc3)co2)cc1 | 1.26 ± 0.17 | 1.71 ± 0.29 | 1.46 ± 0.09 | 0.914 ± 0.028 | 1.67 ± 0.14 | 1.77 ± 0.16 | 0.995 (active)
2 | O=C1c2ccccc2C(=O)c2c1ccc(O)c2O | 1.03 ± 0.098 | 1.06 ± 0.054 | 1.02 ± 0.027 | 0.948 ± 0.084 | 0.949 ± 0.039 | 0.978 ± 0.076 | 0.999 (active)
3 | COC(=O)C1=CN(C2CC2)C=C(C(=O)OC)C1c1ccccc1OC | 0.917 ± 0.074 | 1.05 ± 0.058 | 0.97 ± 0.061 | 0.934 ± 0.074 | 1.22 ± 0.17 | 1 ± 0.097 | 1.01 (active)
4 | COc1cccc(NC(=O)CN(c2cccc(Br)c2)S(C)(=O)=O)c1 | 0.906 ± 0.085 | 0.998 ± 0.074 | 0.919 ± 0.036 | 0.848 ± 0.092 | 0.937 ± 0.11 | 0.876 ± 0.078 | 0.998 (active)
5 | O=C(NC1CCN(c2ncnc3c2CCCC3)CC1)c1ccc(=O)[nH]c1 | 1.09 ± 0.13 | 1.09 ± 0.11 | 0.949 ± 0.057 | 0.957 ± 0.096 | 1.24 ± 0.11 | 1.07 ± 0.1 | 1.02 (active)
6 | COCCN1CCC(NC(=O)c2cnc3ccccc3n2)CC1 | 0.441 ± 0.024 | 1.02 ± 0.085 | 1.35 ± 0.072 | 0.951 ± 0.05 | 1.14 ± 0.25 | 1.2 ± 0.48 | 0.935 (active)
7 | CC(=O)OCC(=O)NCCCOc1cccc(CN2CCCCC2)c1.Cl | 1.14 ± 0.19 | 1.21 ± 0.23 | 0.924 ± 0.056 | 0.951 ± 0.039 | 1.42 ± 0.13 | 1.11 ± 0.1 | 0.99 (active)
8 | CN1C(=O)C(=Cc2cccc3ccccc23)SC1=S | 0.909 ± 0.21 | 1.04 ± 0.088 | 0.949 ± 0.073 | 0.939 ± 0.024 | 1.26 ± 0.22 | 1.33 ± 0.15 | 0.998 (active)
9 | Cc1ncsc1C(=O)NC1CCC(F)(F)CC1 | 1.06 ± 0.068 | 1.1 ± 0.088 | 0.991 ± 0.033 | 0.68 ± 0.034 | 1.01 ± 0.057 | 1 ± 0.1 | 0.999 (active)
10 | CN(C)CCCN1c2ccccc2CCc2ccccc21.Cl | 0.827 ± 0.069 | 1.04 ± 0.1 | 1.2 ± 0.07 | 0.737 ± 0.043 | 0.935 ± 0.089 | 0.824 ± 0.093 | 0.883 (active)
11 | Nc1cccc(O)c1 | 0.98 ± 0.099 | 1.08 ± 0.069 | 1.03 ± 0.023 | 0.983 ± 0.09 | 0.946 ± 0.092 | 0.938 ± 0.11 | 0.997 (active)
12 | O=C(CCCCCN1C(=O)c2cccc3cccc(c23)C1=O)NCCCO | 0.997 ± 0.08 | 0.993 ± 0.064 | 0.919 ± 0.036 | 1.02 ± 0.14 | 1.11 ± 0.053 | 1.08 ± 0.082 | 0.993 (active)
13 | C=C1C(=O)OC2C1CCC(C)=CCCC1(C)OC21 (stereo not drawn) | 0.0586 ± 0.0046 | 0.0442 ± 0.0037 | 0.0844 ± 0.008 | 0.0346 ± 0.011 | 0.025 ± 0.0055 | 0.0274 ± 0.0061 | 0.253 (inactive)
14 | Cc1cnc(NC(=O)C2=C(O)c3ccccc3S(=O)(=O)N2C)s1 | 1.24 ± 0.18 | 1.06 ± 0.41 | 0.953 ± 0.066 | 0.927 ± 0.036 | 1.15 ± 0.29 | 0.987 ± 0.089 | 1.01 (active)
15 | Cc1cccc(Sc2nccn3c(=O)n(CC(=O)N4CCN(c5ccccc5)CC4)nc23)c1 | 0.924 ± 0.081 | 0.589 ± 0.067 | 0.664 ± 0.043 | 0.28 ± 0.024 | 0.6 ± 0.041 | 0.733 ± 0.12 | 0.983 (active)
16 | O=[N+]([O-])c1ccccc1S(=O)(=O)N1CCCC1 | 0.974 ± 0.11 | 1.06 ± 0.065 | 0.907 ± 0.055 | 0.921 ± 0.042 | 1.34 ± 0.087 | 1.23 ± 0.25 | 1.01 (active)
17 | C=CCc1ccc(OCCCOc2ccccc2C(C)=O)c(OC)c1 | 1.02 ± 0.072 | 1.08 ± 0.082 | 1.19 ± 0.049 | 0.66 ± 0.026 | 0.863 ± 0.052 | 1.07 ± 0.12 | 0.99 (active)
18 | CCN(CC)CCNC(=O)c1c(C)[nH]c(/C=C2\C(=O)Nc3ccc(F)cc32)c1C | 0.102 ± 0.0079 | 0.192 ± 0.015 | 0.475 ± 0.031 | 0.0578 ± 0.003 | 0.0794 ± 0.014 | 0.0928 ± 0.022 | 0.359 (inactive)
19 | CCC(=O)Nc1ccc(NC(=O)c2ccco2)c(OC)c1 | 0.828 ± 0.065 | 0.831 ± 0.11 | 1.08 ± 0.12 | 0.934 ± 0.044 | 1.32 ± 0.11 | 1.42 ± 0.18 | 1.01 (active)
20 | O=C(O)CCCNCP(=O)(O)CCc1ccccc1 | 0.97 ± 0.099 | 0.91 ± 0.093 | 0.881 ± 0.083 | 0.964 ± 0.048 | 0.989 ± 0.14 | 0.963 ± 0.19 | 1.03 (active)
21 | CCCCc1ncc(/C=C(\Cc2cccs2)C(=O)O)n1Cc1ccc(C(=O)O)cc1.CS(=O)(=O)O | 1.08 ± 0.081 | 1.11 ± 0.055 | 1.03 ± 0.039 | 0.927 ± 0.062 | 0.973 ± 0.077 | 0.836 ± 0.079 | 1 (active)
22 | O=[N+]([O-])c1ccc(C=CC=Nc2ccc(-c3nc4ccccc4s3)c(O)c2)cc1 | 0.813 ± 0.06 | 1.04 ± 0.067 | 0.971 ± 0.034 | 0.746 ± 0.042 | 0.973 ± 0.082 | 0.946 ± 0.079 | 0.994 (active)
23 | O=C(Cc1ccccc1)NC(NC(=S)Nc1ccc(O)cc1)C(Cl)(Cl)Cl (stereo not drawn) | 0.88 ± 0.075 | 0.818 ± 0.098 | 1.06 ± 0.1 | 0.935 ± 0.032 | 1.29 ± 0.24 | 1.57 ± 0.33 | 1.02 (active)
24 | CC=CCn1c(=O)c2c(nc3n2CC(C(C)(C)C)=NN3)n(C)c1=O | 1.02 ± 0.092 | 1.09 ± 0.1 | 1.08 ± 0.11 | 1 ± 0.026 | 1.28 ± 0.2 | 0.943 ± 0.099 | 0.96 (active)

From the supplement of paper PMC10646978
